The structures appear in SMILES notation. The source made the active and inactive calls. Cut-off read from the data, not from the text of the source: active = inhibition above about 65%; inactive = the rest.

This assay deals with Antitargets. As to the kind of experiment: Fam108b inhibition by ABPP, late-stage follow-up, biochemical, gel-based ABPP, recombinant soluble Fam108b, HTS hits, complex proteome (AID 588651).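 Note: Fam108b spiked into mouse brain membrane proteome; tested at 20 µM.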 Conditions: FP-rhodamine labeling in proteome.
Regarding `O=c1ccc2cc3c([nH]c4ccc(Br)cc43)oc-2c1O`, the outcome was inactive.
In the case of `N=c1oc2cc(O)ccc2cc1C(=O)Nc1ccc(Br)cc1`, the outcome was inactive.
Regarding `Fc1ccc2nc(Nc3nc4cc5c(cc4s3)OCO5)sc2c1`, the result was inactive.
With `CCc1ccc(S(=O)(=O)N=C2C=C(Sc3ncn[nH]3)C(=O)c3ccccc32)cc1`, the outcome was inactive.
Take `O=c1oc(-c2ccccc2F)nc2scc(-c3ccccc3)c12`: the result was inactive.
In the case of `CCOC(=O)c1sc(NC(=O)Nc2ccc(Cl)cc2)cc1C`, the result was inactive.
In the case of `O=C1C(Cl)=C(N2CCC(C(=O)O)CC2)C(=O)c2ccccc21`, the result was inactive.
For `O=C(O)c1ccc(S(=O)(=O)/N=C2\C=C(Nc3ccccc3F)C(=O)c3ccccc32)cc1`, the result was inactive.
`COc1ccc2ccccc2c1C(O)c1nccn1C` (centres undefined): the outcome was inactive.
Consider `CN(c1ccccc1)S(=O)(=O)c1ccc(NC(=O)c2ccc(-c3ccccc3)cc2)cc1`, for which the result was inactive.
Regarding `Oc1oc(-c2ccccc2Br)nc1C=Nc1ccccn1`, the outcome was active.
Consider `Cc1cc(Nc2ccc(Cl)cc2)nc(NCc2ccccc2)n1`, for which the outcome was inactive.
To `CN(C)S(=O)(=O)c1cccc(NC(=O)COC(=O)c2cc(-c3cccc(Br)c3)nc3ccccc23)c1` belongs “inactive”.
On to `CC(C)(C)c1nc2scc(-c3cccs3)c2c(=O)o1`, for which the outcome was inactive.
To `COc1cccc(-n2c(SCc3cc(=O)oc4cc(O)c(O)cc34)nc3ccccc3c2=O)c1` belongs “inactive”; to `Oc1ccccc1-c1nc2c3ccccc3c3ccccc3c2[nH]1`, “inactive”.
With `CCN(CC)c1ccc(C2Nc3cccc4cccc(c34)N2)c(O)c1`, the result was inactive.
As for `O=C(NCC1CC1)c1ccc(Nc2nc3ccc(Br)cc3[nH]2)cc1`, the result was inactive.
With `O=C(NN=Cc1ccc(O)cc1)c1cccc(NN=Cc2ccc(O)cc2)c1`, the outcome was active.
Regarding `COc1ccc(C=NNC(=O)c2ccc(O)cc2)cc1CN1CCCc2ccccc21`, the outcome was inactive.
As for `COc1ccc(NC(=S)Nc2ccc3nsnc3c2)cc1`, the result was inactive.
To `O=C1C(Cl)=C(Nc2ccc3cn[nH]c3c2)C(=O)c2ccccc21` belongs “inactive”; to `Cc1cccc(N=Cc2nc(-c3ccccc3Br)oc2O)n1`, “inactive”; to `Oc1c(Cl)cc(Cl)c(Cl)c1Cc1c(O)c(Cl)cc(Cl)c1Cl`, “inactive”.
With `O=C(NC1CCCCC1)c1sc(=S)n2c1[nH]c(=O)c1ccccc12`, the result was inactive.
In the case of `Clc1ccccc1C(c1ccccc1)(c1ccccc1)n1ccnc1`, the result was inactive.
As to `Oc1ccc(C2Nc3cccc4cccc(c34)N2)c(O)c1`, the result was inactive.
Consider `Cc1nc2scc(-c3ccc(Cl)cc3)c2c(=O)o1`, for which the result was inactive.
Consider `Cc1c(O)ccc(C=NNc2nc(-c3cccnc3)nc3ccccc23)c1O`, for which the result was active.
For `O=[N+]([O-])c1ccc(NN=Cc2ccccc2O)cc1`, the outcome was inactive.
With `Cc1ccc2nc(CSc3nc(C)ccc3C#N)[nH]c2c1`, the result was inactive.
`CCn1nc([N+](=O)[O-])c(C(C#N)c2nc3cc(C(F)(F)F)ccc3s2)c(Cl)c1=O` (centres undefined): the result was inactive.
Regarding `O=C(Nc1ccc2[nH]c(=S)sc2c1)Nc1ccccc1F`, the outcome was inactive.
Regarding `O=C1c2ccccc2-c2onc3ccc(NCCCn4ccnc4)c1c23`, the result was inactive.

Source of the values: PubChem BioAssay AID588651 (The Scripps Research Institute Molecular Screening Center, 2011).
